According to PubChem BioAssay:
Active and inactive are the calls of the source. Unless noted, how the calls were made is not given here.

How the values were obtained:
[1] = HepG2 liver cancer cell viability effects, profiling panel, resazurin fluorescence, 24 h, PK04 Diversity Set (AID 1172); conditions: higher = more signal
[2] = basal S. cerevisiae growth modulation, no modifier, primary screen, OD600, strain BY4716, 24 h, basal condition (AID 1173); conditions: OD600, 24 h, higher = more signal, called active from +8 up or from −8 down
[3] = MM1S myeloma cell viability, profiling panel, resazurin fluorescence, basal, 24 h, PK04 Diversity Set (AID 1174); conditions: higher = more signal, called active from +8 up or from −8 down;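 further: MM1S multiple myeloma cell line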
[4] = biological target: Dihydroorotate dehydrogenase (quinone), mitochondrial (Plasmodium falciparum (isolate 3D7)) (UniProt Q08210); assay: PfDHODH enzyme inhibitors, primary screen, biochemical, C-terminal His tag, absorbance 600 nm (AID 1175); conditions: DCIP absorbance 600 nm, higher = more signal, called active from +8 up or from −8 down;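 further: recombinant parasite enzyme with a five histidine tag at its C terminus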
Dihydroorotate dehydrogenase (quinone), mitochondrial (Plasmodium falciparum (isolate 3D7)), sequence (Q08210 whole entry, looked up): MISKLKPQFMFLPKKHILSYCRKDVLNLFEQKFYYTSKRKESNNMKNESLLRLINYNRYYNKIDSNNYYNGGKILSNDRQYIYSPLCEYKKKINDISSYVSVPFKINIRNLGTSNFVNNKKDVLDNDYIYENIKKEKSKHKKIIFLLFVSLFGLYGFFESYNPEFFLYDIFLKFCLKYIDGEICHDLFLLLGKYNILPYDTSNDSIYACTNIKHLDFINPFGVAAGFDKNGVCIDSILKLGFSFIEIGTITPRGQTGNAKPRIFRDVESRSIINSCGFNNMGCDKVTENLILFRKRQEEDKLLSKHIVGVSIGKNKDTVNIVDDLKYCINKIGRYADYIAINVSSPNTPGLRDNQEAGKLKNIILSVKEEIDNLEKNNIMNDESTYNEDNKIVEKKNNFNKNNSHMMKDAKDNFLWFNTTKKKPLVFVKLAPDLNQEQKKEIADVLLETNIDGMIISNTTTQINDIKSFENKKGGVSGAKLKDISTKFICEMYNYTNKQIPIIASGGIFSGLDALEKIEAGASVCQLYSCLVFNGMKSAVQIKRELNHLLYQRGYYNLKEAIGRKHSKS

[5] = P. aeruginosa biofilm formation inhibitors, primary screen, strain PAO1, LB-PBS medium, absorbance 600 nm (AID 1176); conditions: P. aeruginosa PAO1 growth/biofilm, A600, 12 h; higher = more signal
[6] = S. cerevisiae RM11-1a growth modifiers, primary screen, strain RM11-1a, OD600, basal, 24 h (AID 1177); conditions: OD600, 24 h, higher = more signal, called active from +8 up or from −8 down;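 further: cultures grown under basal conditions with no added stressor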
[7] = E. coli acrAB mutant growth effects, primary screen, E. coli filamentation inducers, strain DRC39, OD650, 24 h (AID 1178); conditions: higher = more signal, called active from +8 up or from −8 down;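 further: growth measured as culture turbidity by optical density at 650 nm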
[8] = E. coli acrAB mutant growth effects, primary screen, E. coli filamentation inducers, strain DRC39, OD650, 48 h (AID 1179);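 further: screen aims at cell division blockers that make cells filament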; conditions: E. coli DRC39 delta-acrAB growth, higher = more signal, called active from +8 up or from −8 down
[9] = RPMI8226 myeloma cell viability, profiling panel, resazurin fluorescence, basal, 24 h, PK04 Diversity Set (AID 1180); conditions: higher = more signal;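 further: RPMI8826 multiple myeloma cell line at 5000 cells per well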
[10] = biological target: E3 ubiquitin-protein ligase XIAP (Homo sapiens) (UniProt P98170); assay: XIAP binders, primary screen, biophysical, small-molecule microarray, fluorescence 635 nm (AID 1181); conditions: small-molecule microarray binding, higher = more signal;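 further: score merges 667 nm emission and signal to noise over triplicate slides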
E3 ubiquitin-protein ligase XIAP (Homo sapiens), sequence (P98170 whole entry, looked up): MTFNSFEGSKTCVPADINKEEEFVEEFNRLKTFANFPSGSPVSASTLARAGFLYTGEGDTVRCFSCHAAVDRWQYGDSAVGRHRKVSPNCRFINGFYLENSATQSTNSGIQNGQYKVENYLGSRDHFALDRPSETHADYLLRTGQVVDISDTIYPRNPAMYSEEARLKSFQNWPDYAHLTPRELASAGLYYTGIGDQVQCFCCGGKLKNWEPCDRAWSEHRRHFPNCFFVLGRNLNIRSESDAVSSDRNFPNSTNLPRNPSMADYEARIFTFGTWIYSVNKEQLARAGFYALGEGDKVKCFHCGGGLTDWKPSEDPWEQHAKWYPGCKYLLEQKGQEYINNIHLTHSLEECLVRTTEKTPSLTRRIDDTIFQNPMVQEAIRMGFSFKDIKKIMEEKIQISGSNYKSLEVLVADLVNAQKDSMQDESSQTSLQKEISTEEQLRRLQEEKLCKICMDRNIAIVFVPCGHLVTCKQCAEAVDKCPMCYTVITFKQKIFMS

[11] = system: XIP peptide (Xip251-270) binding; assay: small-molecule binders of XIP peptide, primary screen, biochemical, small-molecule microarray, fluorescence 635/667 nm, 0.1 µg/mL protein (AID 1182); conditions: fluorescent protein binding, 635 nm, higher = more signal, called active from +8 up or from −8 down
XIP peptide (Xip251-270) = assay: small-molecule binders of XIP peptide, primary screen, biochemical, small-molecule microarray, fluorescence 635/667 nm, 0.5 µg/mL protein (AID 1183); conditions: small-molecule microarray binding, fluorescence 635 nm; higher = more signal
[12] = Plasmodium falciparum growth inhibition, primary screen, strain 3D7, DAPI fluorescence, 100 nL (AID 1184);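 further: parasites grown inside human red blood cells in medium with human serum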; conditions: P. falciparum 3D7 growth, 3 d, higher = more signal
[13] = biological target: Homeobox protein Hox-A13 (Mus musculus) (UniProt Q62424); assay: inhibitors of HoxA13-DNA binding, primary screen, biochemical, fluorescence polarization, labeled oligonucleotide (AID 1185); conditions: 15 min, higher = more signal, called active from +8 up or from −8 down
Homeobox protein Hox-A13 (Mus musculus), sequence (Q62424 whole entry, looked up): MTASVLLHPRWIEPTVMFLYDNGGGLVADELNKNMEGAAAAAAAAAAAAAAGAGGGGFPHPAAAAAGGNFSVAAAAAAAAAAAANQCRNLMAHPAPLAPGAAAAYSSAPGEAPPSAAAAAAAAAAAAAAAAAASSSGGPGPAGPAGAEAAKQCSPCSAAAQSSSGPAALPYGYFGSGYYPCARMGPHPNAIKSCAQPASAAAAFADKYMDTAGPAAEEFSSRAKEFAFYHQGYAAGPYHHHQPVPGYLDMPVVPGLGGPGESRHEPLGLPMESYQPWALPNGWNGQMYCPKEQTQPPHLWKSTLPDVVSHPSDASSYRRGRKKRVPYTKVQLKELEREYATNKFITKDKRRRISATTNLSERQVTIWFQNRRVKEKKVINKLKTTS

[14] = inhibitors of hydroxyurea-induced Chk1 phosphorylation, primary screen, imaging, HeLa, phospho-Chk1 antibody, percent positive cells (AID 1186); conditions: hydroxyurea-induced phospho-Chk1 immunofluorescence imaging, higher = more signal
[15] = inhibitors of hydroxyurea-induced Chk1 phosphorylation, primary screen, imaging, HeLa, phospho-Chk1 nuclear intensity (AID 1187); conditions: hydroxyurea-induced phospho-Chk1 immunofluorescence imaging, higher = more signal

## C=CCNC(=O)[C@H]1[C@@H]2C(=O)O[C@@H](c3ccccc3)[C@@H](c3ccccc3)N2[C@@H](c2ccc(O)cc2)[C@]12C(=O)Nc1ccc(C#CC3=CCCCC3)cc12
[1]
  z-score: -0.118
[2]
  z-score: -0.147 (inactive)
[3]
  z-score: -2.44 (inactive)
[4]
  composite z-score: 0.018 (inactive)
[5]
  z-score: 1.41 (inactive)
[6]
  z-score: 1.87 (inactive)
[7]
  z-score: 0.322 (inactive)
[8]
  z-score: 0.628 (inactive)
[9]
  z-score: -5.43
[10]
  composite z-score: -0.124
[11]
  composite z-score: 0.542 (inactive)
XIP peptide (Xip251-270)
  composite z-score: 0.785
[12]
  z-score: -0.51
[13]
  z-score: 0.771 (inactive)
[14]
  z-score: -0.354 (inactive)
[15]
  z-score: -0.217 (inactive)

## C#CCN=C(N)N
[1]
  z-score: -0.0276
[2]
  z-score: -0.639 (inactive)
[3]
  z-score: 0.111 (inactive)
[4]
  composite z-score: -0.377 (inactive)
[5]
  z-score: 0.845 (inactive)
[6]
  z-score: -0.491 (inactive)
[7]
  z-score: -0.383 (inactive)
[8]
  z-score: -0.079 (inactive)
[9]
  z-score: 0.0428
[10]
  composite z-score: 0.155
[11]
  composite z-score: 0.189 (inactive)
XIP peptide (Xip251-270)
  composite z-score: 0.391
[12]
  z-score: -0.624
[13]
  z-score: -0.327 (inactive)
[14]
  z-score: -0.351 (inactive)
[15]
  z-score: -0.447 (inactive)

## [N-]=[N+]=NCc1ccccc1[C@@H]1OC(c2ccc(OCCCO)cc2)=N[C@]1(Cc1ccccc1)C(=O)NCc1ccccc1
[1]
  z-score: 0.771
[2]
  z-score: 0.467 (inactive)
[3]
  z-score: -0.0664 (inactive)
[4]
  composite z-score: 0.101 (inactive)
[5]
  z-score: -0.223 (inactive)
[6]
  z-score: 1.7 (inactive)
[7]
  z-score: -0.0548 (inactive)
[8]
  z-score: 0.065 (inactive)
[9]
  z-score: -0.484
[10]
  composite z-score: 0.1
[11]
  composite z-score: 0.362 (inactive)
XIP peptide (Xip251-270)
  composite z-score: 0.573
[12]
  z-score: -2.24
[13]
  z-score: 2.8 (inactive)
[14]
  z-score: -0.306 (inactive)
[15]
  z-score: -0.144 (inactive)

## CCCC=C(CCC)[C@@H](NC(=O)c1ccccc1)c1ccc(C(=O)OC)cc1
[1]
  z-score: 0.295
[2]
  z-score: -0.366 (inactive)
[3]
  z-score: 0.286 (inactive)
[4]
  composite z-score: -5.83 (inactive)
[5]
  z-score: 2.23 (inactive)
[6]
  z-score: -0.363 (inactive)
[7]
  z-score: -0.634 (inactive)
[8]
  z-score: -0.078 (inactive)
[9]
  z-score: -0.0265
[10]
  composite z-score: 0.209
[11]
  composite z-score: -0.0026 (inactive)
XIP peptide (Xip251-270)
  composite z-score: 0.222
[12]
  z-score: -0.891
[13]
  z-score: -0.72 (inactive)
[14]
  z-score: 0.473 (inactive)
[15]
  z-score: 0.204 (inactive)

## C=CCN1C(=O)[C@]2(O[C@H](CCO)[C@@H]([Si](C)(C)c3ccc(OC)cc3)[C@@H]2C)c2ccccc21
[1]
  z-score: -2.84
[2]
  z-score: -5.08 (inactive)
[3]
  z-score: -1.46 (inactive)
[4]
  composite z-score: 0.0196 (inactive)
[5]
  z-score: 0.225 (inactive)
[6]
  z-score: 1.55 (inactive)
[7]
  z-score: -0.377 (inactive)
[8]
  z-score: -1.46 (inactive)
[9]
  z-score: -2.74
[10]
  composite z-score: -0.144
[11]
  composite z-score: 0.0965 (inactive)
XIP peptide (Xip251-270)
  composite z-score: 0.193
[12]
  z-score: -2.31
[13]
  z-score: -6.69 (inactive)
[14]
  z-score: -1.17 (inactive)
[15]
  z-score: -1.58 (inactive)

## O=C1C2C=CC(C(O)c3cccc(O)c3)N(Nc3ccccc3F)C2C(=O)N1c1ccccc1 (centres undefined)
[1]
  z-score: 0.244
[2]
  z-score: -14.7 (active)
[3]
  z-score: -0.343 (inactive)
[4]
  composite z-score: -2.46 (inactive)
[5]
  z-score: 1.22 (inactive)
[6]
  z-score: -7.32 (inactive)
[7]
  z-score: 0.684 (inactive)
[8]
  z-score: 0.573 (inactive)
[9]
  z-score: 0.133
[10]
  composite z-score: 0.0345
[11]
  composite z-score: 1.62 (inactive)
XIP peptide (Xip251-270)
  composite z-score: 0.632
[12]
  z-score: -1.33
[13]
  z-score: -3.57 (inactive)
[14]
  z-score: -0.388 (inactive)
[15]
  z-score: -1.33 (inactive)

## C=C(COC)/C(=C/C[C@H](OC(=O)c1ccncc1)c1cccc(OCCO)c1)c1cnc2ccccc2c1
[1]
  z-score: 0.123
[2]
  z-score: 0.14 (inactive)
[3]
  z-score: -1.24 (inactive)
[4]
  composite z-score: -5.24 (inactive)
[5]
  z-score: 1.14 (inactive)
[6]
  z-score: -0.148 (inactive)
[7]
  z-score: -0.259 (inactive)
[8]
  z-score: -0.199 (inactive)
[9]
  z-score: -0.697
[10]
  composite z-score: -0.0156
[11]
  composite z-score: 4.42 (inactive)
XIP peptide (Xip251-270)
  composite z-score: 0.823
[12]
  z-score: -2.72
[13]
  z-score: -4.94 (inactive)
[14]
  z-score: 0.321 (inactive)
[15]
  z-score: 0.275 (inactive)

## COC(=O)[C@@]1(Cc2ccc(F)cc2)[C@H]2c3cc(C(=O)N(C)C)n(CCO)c3C[C@H]2CN1C(=O)c1ccccc1
[1]
  z-score: -0.359
[2]
  z-score: -0.092 (inactive)
[3]
  z-score: -0.438 (inactive)
[4]
  composite z-score: -0.844 (inactive)
[5]
  z-score: 0.865 (inactive)
[6]
  z-score: -0.251 (inactive)
[7]
  z-score: -0.356 (inactive)
[8]
  z-score: -0.0099 (inactive)
[9]
  z-score: -0.0323
[10]
  composite z-score: 0.49
[11]
  composite z-score: 1.79 (inactive)
XIP peptide (Xip251-270)
  composite z-score: 0.39
[12]
  z-score: 0.196
[13]
  z-score: -4.71 (inactive)
[14]
  z-score: -0.0514 (inactive)
[15]
  z-score: 0.138 (inactive)

## O=C1OCCC=C[C@H]2OC34C=CCN(CCN5CCOCC5)C(=O)[C@H]3N(CCCO)C(=O)[C@@H]4C12 (some centres undefined)
[1]
  z-score: -0.368
[2]
  z-score: -0.494 (inactive)
[3]
  z-score: -0.525 (inactive)
[4]
  composite z-score: 0.394 (inactive)
[5]
  z-score: -0.481 (inactive)
[6]
  z-score: 0.23 (inactive)
[7]
  z-score: -0.418 (inactive)
[8]
  z-score: -0.822 (inactive)
[9]
  z-score: -0.62
[10]
  composite z-score: 0.0143
[11]
  composite z-score: 0.186 (inactive)
XIP peptide (Xip251-270)
  composite z-score: 0.0388
[12]
  z-score: -1.72
[13]
  z-score: -3.86 (inactive)
[14]
  z-score: -0.46 (inactive)
[15]
  z-score: -0.374 (inactive)
